This note sets out measurements from PubChem BioAssay AID2546 (National Center for Advancing Translational Sciences (NCATS), 2010).

About 11,000 (3.5%) of roughly 310,000 compounds were called active. Another 8% or so got no clear call; they are omitted. Shown is part of a subset that was picked to be rich in actives. Unmarked numbers belong to inactive results. Calls follow the shape of the dose curve; as a rule, active = well fitted inhibition curve with a large enough effect; inconclusive = small, poorly fitted or top-dose-only effect, or effect the other way; inactive = flat fitted curve, though single readings scatter.
% is scaled to controls: 0 for no effect and ±100 for the full control effect; potency is read from the fitted curve at half-maximal effect.

This experiment can be described thus: VP16 counterscreen qHTS for inhibitors of ROR gamma transcriptional activity.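 Also: Gal4-VP16 expression switched on by copper sulfate through the metallothionein promoter; nearly all actives have a fitted effect of over 50% in size.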 Conditions: Drosophila S2 Gal4-VP16 UAS-luciferase, luminescence, 20 h; series mostly up to 53.6 µM; activity, negative = inhibition: at the top concentration. An excerpt:
NIH Molecular Libraries Probe Production Network [MLPCN]
NIH Chemical Genomics Center [NCGC]
Assay Provider: Dan Littman, New York University
The retinoic acid-related orphan receptor (ROR) gamma is a transcription factor that has a central role in the differentiation of Th17 cells, a subset of T helper cells that secrete the inflammatory cytokines IL-17, IL-17F, and IL-22. Th17 cells have been implicated in graft versus host disease, autoimmune disease and asthma. ROR gamma is induced in naive T helper cells in the presence of TGF-beta combined with IL-6, IL-21, or IL-23, and thereafter directs the expression of the Th17 lineage cytokines. To identify nonspecific inhibitors, a Drosophila Schneider cell line was stably transfected with two vectors: a gene expressing a fusion of the Gal4 DNA binding domain and VP16 transactivation domain under the control of the metallothionine promoter and a Photinus luciferase reporter regulated by the Gal4 binding site enhancer, UAS. […] Small molecule inhibitors that inhibit components common to the RORgt and VP16 assays, such as the Gal4 DNA binding domain or the UAS luciferase reporter, will be active in both assays and thus scored as nonspecific.
For screening, 600 cells in 4 uL/well were dispensed into white solid 1536-well plates (Grenier) using a solenoid-based dispenser. Following transfer of 23 nL compound or DMSO vehicle by a pin tool, the plates were incubated 1 hr at ambient temperature, and 1 uL/well copper sulfate (700 uM final concentration) was added. The plates were centrifuged 15 s at 1000 RPM and incubated 20 hr at ambient temperature. After addition of 1.5 uL Photinus luciferase detection reagent, the plates were incubated 10 min at ambient temperature and then read by a ViewLux (Perkin Elmer) to detect luminescence.
`CC(C)(c1ccccc1)c1ccc(O)cc1`: the “activity, negative = inhibition” value is 7.15%. `CCCCCn1c(=O)c(C(=O)Nc2c(C)n(C)n(-c3ccccc3)c2=O)c(O)c2ccccc21`: the “activity, negative = inhibition” value was -11.3%.

For `CC[N+](C)(CC)CCC[n+]1c(-c2ccccc2)c2cc(N)ccc2c2ccc(N)cc21`, the Potency is 2.51 µM (active). With `CCCCC#N`, the “activity, negative = inhibition” value is 10.3%. In the case of `O=C(N/N=C/c1ccc([N+](=O)[O-])o1)c1cc([N+](=O)[O-])cc([N+](=O)[O-])c1O`, the “activity, negative = inhibition” value was -5.16%. Same read-out and setting: under `NC[C@H](O)c1ccc(O)cc1` stands 4.06% [at 17 µM]. Regarding `CC(C)(Cc1c[nH]c2ccc(Cl)cc12)NCCOc1ccccc1OCC1CC1`, the Potency is 15.8 µM (active). Consider `COC(=O)c1ccc2[se]c(CC3CCCCC3)c(I)c2c1`, for which the “activity, negative = inhibition” value was 1.9%.

For `CCCCC/C=C\C/C=C\C/C=C\C/C=C\CCCCCC(=O)NCCO`, the Potency entry was “inactive”. Take `ClC(Cl)=C(Cl)C(Cl)=C(Cl)Cl`: the “activity, negative = inhibition” value is 2.07%. Same read-out and setting: under `c1ccc2sc(SNC3CCCCC3)nc2c1` stands 2.39%; under `CC(C)(C)C(O)(CCc1ccc(Cl)cc1)Cn1cncn1` (configuration not stated), -6.68%; under `CN1CCN(c2cc(N3CCNCC3)ccc2[N+](=O)[O-])CC1`, -5.63%. In the case of `C[C@@H]1C[C@H]2CC[C@H](O2)[C@H](C)C(=O)O[C@@H](C)C[C@@H]2CC[C@@H](O2)[C@@H](C)C(=O)O[C@H](C)C[C@H]2CC[C@H](O2)[C@H](C)C(=O)O[C@@H](C)C[C@@H]2CC[C@@H](O2)[C@@H](C)C(=O)O1`, the Potency was 1 µM (active).

As for `CC(C)(c1ccc(OC[C@@H]2CO2)cc1)c1ccc(OC[C@H]2CO2)cc1`, the “activity, negative = inhibition” value was 1.63%. Still for that read-out and setting: under `CCN1C[C@@]2(COC)CC[C@H](OC)[C@]34[C@@H]1[C@]1(OCO[C@@]15C[C@@H](OC)C1C[C@H]3[C@H]5[C@@H]1OC)[C@H](O)[C@@H]24` stands 2.2% [at 17 µM].

Consider `COc1cc2c(cc1OC)[C@@H]1C(=O)c3ccc(O)c(CC=C(C)C)c3OC1CO2` (some centres not stated), for which the “activity, negative = inhibition” value is -2.2%.

Regarding `CCCCCCCCCCCCCC(=O)O[C@@H]1[C@@H](C)[C@@]2(O)[C@@H](C=C(CO)C[C@]3(O)C(=O)C(C)=C[C@@H]23)[C@@H]2C(C)(C)[C@]12OC(C)=O`, the “activity, negative = inhibition” value was -3.2%. On the same count and under the same terms, under `CC1=CC(=O)C2=C(C)C[C@H](O)[C@H]3[C@H](C)C(=O)O[C@@H]3C12` (some centres not stated) stands -4.17%. With `Cc1cccc([C@H](C)c2cnc[nH]2)c1C`, the “activity, negative = inhibition” value is 3.21%.

Take `CCCCCn1c(=O)c(C(=O)NCc2ccccn2)c(O)c2ccccc21`: the Potency is 17.8 µM (active). Regarding `N[C@H](C(=O)O)c1cc(=O)[nH]o1`, the “activity, negative = inhibition” value was -10.3%. Still for that read-out and setting: under `C/C(=C\C=C/[C@@H](C)C(=O)O)[C@H]1CN[C@H](C(=O)O)[C@@H]1CC(=O)O` stands -2.02%.

With `Clc1ccc([C@@H]2C[C@H]3CC[C@@H]2N3)cn1`, the “activity, negative = inhibition” value is 5.01%. Regarding `CCCCC(=O)N/N=C/c1c(O)n(-c2ccccc2)c(=O)[nH]c1=O`, the “activity, negative = inhibition” value is 1.03%. With `N#CCCCl`, the Potency result is “inactive”.

Turning to `C=CCSSCC=C`, the “activity, negative = inhibition” value is -13.7%. `N#Cc1cc(Br)c(O)c(Br)c1`: the “activity, negative = inhibition” value was -13.2%. Regarding `CC(Cl)Cl`, the “activity, negative = inhibition” value is 4.63%. With `Cc1cccc(N2C(=O)NC(=O)/C(=C\c3cnn(-c4ccccc4)c3)C2=O)c1`, the Potency is 12.6 µM (active). Consider `C[C@@H]1C[C@@H]2O[C@H]2/C=C\C=C\C(=O)Cc2c(Cl)c(O)cc(O)c2C(=O)O1`, for which the Potency was 12.6 µM (active). For `CN1CCCC(=C(c2cccs2)c2cccs2)C1`, the “activity, negative = inhibition” value is -0.628%. The same measure, in the same setting: under `COc1cccc(N2C(=O)NC(=O)/C(=C\c3ccc([N+](=O)[O-])s3)C2=O)c1` stands -11.7%. The same measure, in the same setting: under `CN1C2CC3CC1C(O3)C2O` (configuration not stated) stands 7.32%; under `ClCCBr`, -6.24%. For `CCC(C)C(=O)O[C@@H]1C[C@@]2(C)C(c3ccoc3)OC(=O)CC23OC2(C)O[C@@]14[C@@]1(C)C(CC(=O)OC)C5(C)CC1(O)C(O)(C5OC(=O)C1(C)OC1C)C(OC(C)=O)[C@@]34O2` (some centres not stated), the “activity, negative = inhibition” value was -14.6%. On the same count and under the same terms, under `O=C(Nc1cccc(F)c1)N1CC[C@@]2(CCCN(C(=O)Oc3ccccc3)C2)C1` stands -13.3%. With `N[C@H](Cc1o[nH]c(=O)c1Cl)C(=O)O`, the “activity, negative = inhibition” value was -10.8%.

For `C1CC[C@H]([C@@]23C[C@H](C[C@H]4CCCN[C@H]42)[C@@H]2CCCCN2C3)NC1`, the “activity, negative = inhibition” value was -7.87%. As for `CC(=O)[O][Sn]([c]1ccccc1)([c]1ccccc1)[c]1ccccc1`, the Potency is 3.55 µM (active). For `O=C1NC(=O)N(c2ccccc2)C(=O)/C1=C/c1ccc([N+](=O)[O-])s1`, the “activity, negative = inhibition” value is 6.23%. Still for that read-out and setting: under `O=c1oc2ccccc2c(O)c1C(c1ccccc1O)c1c(O)c2ccccc2oc1=O` stands -0.571%.
